Tested on: RIVA
Assay: growth inhibition by drug alone (1 - RLU/untreated control) (fraction); higher = stronger inhibition
Conditions: 177Lu-lilotomab satetraxetan 0 ug/ml
Procedure: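 RIVA (RI-1) ABC-DLBCL cells were pretreated or not for 18 h with 0.5 ug/ml 177Lu-lilotomab satetraxetan (600 MBq/mg), washed and seeded (3000 cells/well) on 384-well plates pre-printed with the Selleck Cambridge Cancer Compound library. Viability was read by RealTime-Glo luminescence on days 3-6 after seeding. Effect = 1 - RLU/mean RLU of the 48 untreated no-drug control wells per plate; Bliss score = (M-E)/(1-Fa).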

Row | SMILES | growth inhibition by drug alone (10 nM, time (day): 3) | growth inhibition by drug alone (10 nM, time (day): 4) | growth inhibition by drug alone (10 nM, time (day): 5) | growth inhibition by drug alone (10 nM, time (day): 6) | growth inhibition by drug alone (100 nM, time (day): 3) | growth inhibition by drug alone (100 nM, time (day): 4) | growth inhibition by drug alone (100 nM, time (day): 5) | growth inhibition by drug alone (100 nM, time (day): 6)
1 | C#Cc1cccc(Nc2ncnc3cc(OC)c(OCCCCCCC(=O)NO)cc23)c1 | -0.19 | -0.225 | -0.209 | -0.242 | 0.881 | 0.779 | 0.749 | 0.672
2 | COc1cc2ncnc(Nc3ccc(F)c(Cl)c3)c2cc1OCCCN1CCOCC1 [Gefitinib (Iressa)] | -0.00639 | -0.111 | -0.168 | -0.438 | -0.234 | -0.33 | -0.334 | -0.479
3 | Cc1ccc(F)c(NC(=O)Nc2ccc(-c3cccc4[nH]nc(N)c34)cc2)c1 [Linifanib (ABT-869)] | -0.11 | -0.109 | -0.157 | -0.289 | 0.0372 | 0.000859 | -0.0495 | -0.102
4 | Cn1cc(-c2ccc3nnc(C(F)(F)c4ccc5ncccc5c4)n3n2)cn1 | -0.216 | -0.252 | -0.259 | -0.266 | -0.157 | -0.252 | -0.203 | -0.226
5 | CCn1c(-c2nonc2N)nc2cnc(Oc3cccc(NC(=O)c4ccc(OCCN5CCOCC5)cc4)c3)cc21 | -0.232 | -0.237 | -0.286 | -0.351 | -0.202 | -0.237 | -0.215 | -0.241
